Data on 40 molecules can be found in the supplement of paper PMC13380429.

Structures are written as SMILES. A number with no mark means an inactive call.

This test relates to Vero E6 infected with SARS-CoV-2. Put plainly: inhibition of SARS-CoV-2 cytopathic effect; higher = more antiviral protection, active = above 15. As to conditions: 8.33 nM; 48 h. Background: Protection from cytopathic effect is a common read-out in antiviral testing.
With `C[C@@H]1Cc2c([nH]c3ccccc23)[C@@H](c2c(F)cc(/C=C/C(=O)O)cc2F)N1CC(C)(C)F`, the “inhibition of SARS-CoV-2 cytopathic effect” value (“inhibition” for short) is 1.08%.
With `NS(=O)(=O)c1cc2c(cc1Cl)N=CNS2(=O)=O` [chlorothiazide], the “inhibition” value was 0%.
For `CC(C)[C@H]1c2ccc(F)cc2CC[C@@]1(CCN(C)CCCc1nc2ccccc2[nH]1)OC(=O)C1CC1` the value was 2.76%.
As for `CCCCc1ccc2[nH]c(NC(=O)OC)nc2c1` [parbendazole], the figure is 0.63%.
For `CC[C@@H](CO)NC(=O)[C@@H]1C=C2c3cccc4[nH]cc(c34)C[C@H]2N(C)C1` [methylergometrine] the value was 0.44%.
For `CC(C)N[C@H]1CCn2c(=O)[nH]c3cccc(c32)[C@@H]1O` [zilpaterol], the “inhibition” value is -0.6%.
For `CCOC(=O)Nc1nc2ccccc2[nH]1` [lobendazole] the value was -7.4%; for `CN(C)c1ccccc1CN1CCCN(Cc2ccccc2N(C)C)C1c1ccncc1`, 1.84%.
As for `CN1C(=O)N(C)C2C1N(C)C(=O)N2C` (stereo not given) [mebicar], the figure is -1.8%.
As for `CC(=O)Oc1ccccc1C(=O)O` [aspirin], the figure is -5.82%; as for `Cc1c(C(=O)NN2CCCCC2)nn(-c2ccc(Cl)cc2Cl)c1-c1ccc(Cl)cc1` [rimonabant], 1.55%; as for `CS(=O)(=O)Nc1ccc([N+](=O)[O-])cc1Oc1ccccc1` [nimesulide], -0.72%.
As to `O=c1nc2ccccc2c2n1CC(CN1CCN(c3ccccc3)CC1)N2` (stereo not given), the “inhibition” value was 5.11%.
On to `COc1cc(Cc2cnc(N)nc2N)cc(OC)c1OC` [trimethoprim], for which the “inhibition” value is 0.21%.
For `CN1[C@@H]2C[C@@H](O)C[C@H]1[C@@H]1O[C@@H]12` [scopine] the value was -0.43%; for `C=CCNc1ncnc2ccc(Br)cc12`, 5.36%; for `COc1ccc2cc(C(C)C(=O)Oc3ccc(C(N)=S)cc3)ccc2c1` (stereo not given), 0.03%.
For the molecule `CN[C@H](CC(C)C)C(=O)N[C@H]1C(=O)N[C@@H](CC(N)=O)C(=O)N[C@H]2C(=O)N[C@H]3C(=O)N[C@H](C(=O)N[C@H](C(=O)O)c4cc(O)cc(O)c4-c4cc3ccc4O)[C@H](O[C@H]3C[C@](C)(N)[C@@H](O)[C@H](C)O3)c3ccc(c(Cl)c3)Oc3cc2cc(c3O[C@@H]2O[C@H](CO)[C@@H](O)[C@H](O)[C@H]2O[C@H]2C[C@](C)(NCc3ccc(-c4ccc(Cl)cc4)cc3)[C@@H](O)[C@H](C)O2)Oc2ccc(cc2Cl)[C@H]1O` [oritavancin], the “inhibition” value was 3.58%.
For `N=C(N)c1ccc(/N=N/Nc2ccc(C(=N)N)cc2)cc1` [diminazene-aceturate] the value was -1.51%.
`C=CC[N+]1([C@H]2C[C@H]3[C@@H]4CC[C@H]5C[C@H](O)[C@@H](N6CCOCC6)C[C@]5(C)[C@H]4CC[C@]3(C)[C@H]2OC(C)=O)CCCC1`: the “inhibition” value was -0.87%.
As for `C[C@H]1[C@H](C)CC[C@]2(C(=O)O)CC[C@]3(C)C(=CC[C@@H]4[C@@]5(C)C[C@@H](O)[C@H](O)[C@@](C)(CO)[C@@H]5CC[C@]43C)[C@H]12` [asiatic-acid], the figure is -0.62%; as for `Nn1cnc2cc3ccccc3cc2c1=O` [centazolone], 0.85%.
For `Cc1cc(C(=O)O)sc1C(N)C(=O)O` (stereo not given) the value was -0.48%; for `NC(=O)C(c1ccccc1)(c1ccc(F)cc1)c1ccc(F)cc1` [senicapoc], -1.48%; for `CCOc1c2c(c(OCC)c3ccccc13)C(=O)N(c1ccc(CC(=O)NS(=O)(=O)c3ccccc3)cc1)C2`, 0.35%.
For `COc1c(O)cc2c(c1O)[C@@H]1O[C@H](CO)[C@@H](O)[C@H](O)[C@H]1OC2=O` [bergenin] the value was -2.26%.
For `O=C(O)c1cc(/N=N/c2ccc(O)c(C(=O)O)c2)ccc1O` [olsalazine], the “inhibition” value is 2.03%.
As for `O=C(Cc1ccc(-c2ccccc2)cc1)Nc1ccccn1` [difenpiramide], the figure is 3.03%; as for `Nc1nc(N)c(N=O)c(OCC2CCCCC2)n1`, 3.73%; as for `CC(C)N(CC[C@H](c1ccccc1)c1cc(CO)ccc1O)C(C)C` [5-hydroxymethyl-tolterodine], -1.4%.
As for `CCn1c(=O)c2c(nc(/C=C/c3ccc(OC)c(OC)c3)n2C)n(CC)c1=O` [istradefylline], the figure is -1.49%; as for `Cc1cccc(N(C)C(=S)Oc2ccc3ccccc3c2)c1` [tolnaftate], 0.08%.
With `CCOC(=O)c1ccc(NC2CCCCC2)c(N)c1` [ferrostatin-1], the “inhibition” value was 3.56%.
For `COc1cccc(C=NCCN=Cc2cccc(OC)c2[O-])c1[O-].[Cl-].[Mn+3]` the value was 1.86%.
For `COc1ccc(-c2oc3cc(OC)ccc3c2C(=O)c2ccc(C#N)cc2)cc1` the value was -2.08%.
As for `CC1(C)S[C@@H]2[C@H](NC(=O)COc3ccccc3)C(=O)N2[C@H]1C(=O)O` [penicillin-v-potassium], the figure is 1.87%; as for `O=C(O)c1cccnc1C(=O)O` [quinolinic-acid], -1.19%.
Take `CCOC(=O)c1ccc(OC(=O)CCCCCNC(=N)N)cc1` [gabexate]: the “inhibition” value is -1.96%.
`CCOc1ccc2ccccc2c1C(=O)N[C@@H]1C(=O)N2[C@@H]1SC(C)(C)[C@@H]2C(=O)O` [nafcillin]: the “inhibition” value is 1.27%.
For `COc1ccc(CNC(=O)c2sc3nc(C)cc(C)c3c2N)cc1` the value was 2.93%.
